TLR4 MyD88 comp – inhibitors of TLR4-MyD88 association in cells, primary screen, cell-based, HeLa CL3-4, BLA complementation, FRET ratio | HeLa CL3-4 TLR4/MyD88 BLA complementation | inhibition, % at 8.4 µM | 200,000 tested, 0.18% active | AID 861, 2007; in the data active = inhibition above about 25%;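 note: 0% = vehicle and 100% = reference inhibitor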
NOD2-RIPK2 inh – NOD2-RIPK2 binding disruptors in cells, primary screen, fluorescence, CHO cells, BLA complementation | inhibition, % at 4.98 µM | CCF4 ratio | 360,000 tested, 0.38% active | Receptor-interacting serine/threonine-protein kinase 2 (Homo sapiens), O43353; in the data active = inhibition above about 21%;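 note: 0% = vehicle only and 100% = reference blocker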
Target sequence (O43353 whole entry, looked up): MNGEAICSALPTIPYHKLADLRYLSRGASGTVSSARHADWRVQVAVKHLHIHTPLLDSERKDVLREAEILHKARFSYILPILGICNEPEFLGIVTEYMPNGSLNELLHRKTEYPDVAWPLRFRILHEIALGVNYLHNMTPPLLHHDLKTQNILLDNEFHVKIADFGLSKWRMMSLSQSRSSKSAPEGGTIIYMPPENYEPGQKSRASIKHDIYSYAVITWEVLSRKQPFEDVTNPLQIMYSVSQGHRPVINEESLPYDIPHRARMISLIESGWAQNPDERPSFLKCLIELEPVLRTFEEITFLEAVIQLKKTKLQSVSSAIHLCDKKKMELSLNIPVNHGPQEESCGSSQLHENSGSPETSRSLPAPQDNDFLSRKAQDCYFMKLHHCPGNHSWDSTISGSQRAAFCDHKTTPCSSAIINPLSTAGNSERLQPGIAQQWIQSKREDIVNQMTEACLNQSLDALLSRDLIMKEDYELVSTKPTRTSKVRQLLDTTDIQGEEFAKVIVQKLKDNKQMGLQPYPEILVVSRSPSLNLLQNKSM
ABCB6 inh 2 – ABCB6 transporter inhibitors, primary screen, K562-ABCB6 cells, flow cytometry, MLPCN library | AID 602162, 2011 | K562-ABCB6 porphyrin accumulation, 1 h; active compounds read low | fluorescence ratio to DMSO, % at 10 µM | ATP-binding cassette sub-family B member 6 (Homo sapiens), Q9NP58 | 360,000 tested, 0.19% active;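 active = fluorescence ratio to DMSO below 75%, the collection mean minus 3 SD; inconclusive = too few cells collected in the well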;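 note: signal is porphyrin accumulated inside mitochondria; 100% equals median channel fluorescence of DMSO control wells; lower ratio means ABCB6 inhibition with less porphyrin fluorescence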
TLR9-MyD88 block – inhibitors of TLR9-MyD88 association in cells, primary screen, cell-based, CHO, BLA complementation, fluorescence | Toll-like receptor 9 (Homo sapiens) + Myeloid differentiation primary response protein … | CCF4 FRET ratio | inhibition, % at 4.98 µM | 340,000 tested, 0.21% active;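 active = inhibition above the mean over all tested compounds plus 3 SD, cut at about 21% in these data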;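 note: 0% = DMSO only wells and 100% = clavulanate BLA inhibitor control wells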
Myeloid diff MLP – induction of myeloid progenitor differentiation, primary screen, cell-based, flow cytometry, MLPCN library | 360,000 tested, 1% active | ER-HoxA9 myeloid progenitors, lysozyme-GFP differentiation | calls only at 10 µM;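 active = normalized GFP-positive differentiation at or above the plate's own cutoff, the solvent-only control mean plus 3 SD; inconclusive = no clear call, values can overlap the other calls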;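 note: cells exposed to compound for four days before flow analysis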
NOD2-RIPK2 conf – NOD2-RIPK2 binding disruptors, retest, confirmation, fluorescence, CHO cells, BLA complementation, triplicate | shares compounds with NOD2-RIPK2 inh | CCF4 FRET | inhibition, % at 4.98 µM | 1,200 tested, 70% active | AID 624370, 2012;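 active = mean inhibition across replicates above a set limit taken from the earlier primary screen, cut at about 21% in these data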;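 note: 0% = DMSO-only wells and the high end = clavulanate BLA-blocked wells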
BLA counter – NOD2-RIPK2 counterscreen BLA reporter activity | shares compounds with NOD2-RIPK2 inh | CHO BLA reporter, CCF4 FRET ratio | inhibition, % at 4.98 µM | 1,200 tested, 57% active;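 active = mean inhibition above the low-control mean inhibition plus three low-control SD, cut at about 11% in these data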;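 note: 0% = DMSO only wells and 100% = clavulanate high control wells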
Numbers without * were called inactive; i = inactive; ? = inconclusive; / = not tested or not shown; + = active, no number. A selection: hits, their analogues and other compounds. The true share with any hit is near 1.7%.

SMILES | TLR4 MyD88 comp | NOD2-RIPK2 inh | ABCB6 inh 2 | TLR9-MyD88 block | Myeloid diff MLP | NOD2-RIPK2 conf | BLA counter
O=C(Nc1ccc2c(c1)OCO2)C1Cc2c(-c3ccc4c(c3)OCO4)ccnc2O1 (centres undefined) | / | 9.7 | 93.0 | / | i | / | /
Nc1nc2ncccn2c1-c1ccc(F)c(F)c1 | / | 27.8* | / | / | i | 18.5 | 19.9*
COC(=O)C[C@@H]1C=C[C@@H](NC(=O)C2CCC2)[C@@H](CO)O1 | / | -1.5 | / | / | i | / | /
CCOC(=O)c1[nH]c(C)c(C(=O)Nc2cc(OC)ccc2OC)c1C | 0.7 | -5.6 | 102.0 | 6.3 | / | / | /
O=C(Cn1nnc(-c2ccccc2Cl)n1)N/N=C/c1ccc(-c2cccc(Cl)c2)o1 | 0.4 | -0.9 | 92.0 | 0.5 | i | / | /
CCC(C)(C)n1nnnc1C(C(C)C)N(Cc1ccco1)Cc1cc2cc3c(cc2[nH]c1=O)OCO3 (centres undefined) | 10.3 | 43.8* | 99.0 | 14.8 | i | 5.0 | -1.8
O=C(COC(=O)COc1ccccc1)NCc1ccc2c(c1)OCO2 | / | -51.3 | 106.0 | -9.6 | i | / | /
Cc1ccccc1N1CCN(C(=S)c2ccccc2)CC1 | -30.0 | 24.1* | 99.0 | 2.6 | i | -2.9 | -1.5
O=C(/C=C1\C(=O)Nc2ccccc21)/C=C1\C(=O)Nc2ccccc21 | / | 24.7* | 114.0 | 13.7 | i | 73.7* | 15.7*
COc1ccc(S(=O)(=O)N(CC(=O)NC2CCCCC2)c2ccc(F)cc2)cc1 | / | 1.3 | 96.0 | 10.9 | i | / | /
CC(C)(C)OC(=O)N1CCCC1C(=O)O (centres undefined) | 14.8 | 6.7 | 98.0 | 5.0 | i | / | /
Cc1ccc(Cc2c(-c3cccc(Br)c3)nc3cc(C)c(Br)c(C)n23)cc1 | / | -11.7 | 99.0 | / | i | / | /
CCC(=O)c1ccc(OCC(=O)N2CCN(c3ccccn3)CC2)cc1 | / | 27.8* | 98.0 | 6.9 | i | -1.0 | 4.5
Nc1c(C(=O)Nc2ccc(Br)cc2)sc2nc(-c3ccco3)ccc12 | 23.5 | 26.3* | 112.0 | 35.9* | i | 67.0* | 66.2*
O=C(/C=C/N1CCOCC1)c1coc2ccccc12 | 1.7 | 29.2* | 95.0 | -5.1 | i | -1.8 | -7.6
O=C(NC1CCCCC1)C(c1cccc2ccccc12)n1c(=O)c(-c2cc3ccccc3[nH]2)nc2ccccc21 (centres undefined) | / | 38.5* | / | / | i | 34.2* | 62.3*
COc1ccc(-c2cc(C(F)(F)F)nc(S(C)(=O)=O)n2)cc1 | 14.6 | 32.5* | 99.0 | 16.8 | i | 42.4* | 1.6
Cc1ccccc1N1C(=O)CC(Sc2nnc(-c3ccccc3)o2)C1=O (centres undefined) | -6.7 | 43.1* | 94.0 | -4.9 | i | 34.4* | 5.5
O=C1C(=O)c2ccccc2C(O)=C1c1ccccc1F | / | -5.7 | 96.0 | -4.6 | i | / | /
CN(CC1COCCO1)c1nc2nonc2nc1N1CCSCC1 (centres undefined) | -23.5 | 33.7* | 104.0 | -15.7 | i | -1.8 | 1.6
CCc1ccc2c(c1)/C(=C/C(=O)c1cccs1)C(=O)N2 | 16.7 | 47.2* | 102.0 | 10.8 | ? | 41.7* | 2.4
CC1CCc2sc(C(=O)NN)cc2C1 (centres undefined) | -16.9 | 8.8 | 105.0 | 8.4 | i | / | /
N#Cc1c(C(F)(F)F)cc(-c2ccco2)nc1SCc1ccncc1 | 13.3 | 29.4* | 109.0 | 18.3 | + | -3.1 | -1.8
COc1cc(NC(=O)COc2ccc(-n3cnnn3)cc2)cc(OC)c1OC | / | -8.4 | 96.0 | -0.5 | i | / | /
O=C(O)CCS(=O)(=O)c1nc(-c2cccs2)cc(C(F)(F)F)n1 | 2.9 | -8.4 | 103.0 | -2.4 | i | / | /
SMILES | TLR4 MyD88 comp | NOD2-RIPK2 inh | ABCB6 inh 2 | TLR9-MyD88 block | Myeloid diff MLP | NOD2-RIPK2 conf | BLA counter
CC1=C(C)CS(=O)N(S(=O)(=O)c2ccc(Cl)cc2)C1 (centres undefined) | 0.2 | 37.0* | 103.0 | 9.4 | / | 28.8* | 2.7
C/C(=N\NS(=O)(=O)c1ccc(Cl)c([N+](=O)[O-])c1)c1cc2ccccc2o1 | -2.8 | -0.6 | 100.0 | -10.8 | i | / | /
Cc1ccc(NC(=S)NCC2CCN(C(C)c3ccccc3)C2)cc1C (centres undefined) | 7.2 | -1.9 | 97.0 | -7.1 | i | / | /
N#CC1C(=O)c2ccccc2C1c1ccccc1 (centres undefined) | / | 48.1* | ? | 6.8 | ? | -6.3 | 0.2
CCOc1cc(/C=C2\COc3ccccc3C2=O)cc(Br)c1OCC(=O)N(C)C | / | 25.9* | 90.0 | 4.2 | ? | 27.5* | -4.4
C=CCn1c(COc2ccc(Cl)cc2)nnc1SCC(=O)c1c(N)n(C)c(=O)n(C)c1=O | 14.4 | 8.2 | 96.0 | 14.4 | i | / | /
COc1cc(NC(=O)Cn2c(C)cc3ccccc3c2=O)cc(OC)c1OC | 0.7 | 32.2* | 102.0 | -2.0 | i | 5.8 | -1.9
Cc1noc2ncnc(Sc3ccccc3Cl)c12 | 9.6 | 27.9* | 104.0 | 19.9 | ? | 22.8* | -5.6
O=C(COC(=O)c1cc([N+](=O)[O-])ccc1Cl)NC1CCCC1 | / | 2.6 | 100.0 | -14.1 | i | / | /
O=C(NCc1cccnc1)c1cccc(NS(=O)(=O)c2ccc(Br)cc2)c1 | / | -6.2 | 99.0 | -5.6 | / | / | /
Cc1[nH]c2ccccc2c1C(O)CN1CCC2(CC1)OCCO2 (centres undefined) | / | -2.7 | 88.0 | -2.9 | i | / | /
CCCCCNC(=O)C(CCc1ccccc1)n1c(=O)c(-c2cc3ccccc3[nH]2)nc2ccccc21 (centres undefined) | / | 43.9* | / | / | i | 41.3* | 66.0*
Nc1ccccc1C#Cc1ccc([N+](=O)[O-])cc1 | / | 26.0* | 90.0 | 18.2 | i | 3.9 | 19.0*
Cc1ccc(S(=O)(=O)Oc2ccccc2/C=N/N=C(N)N)cc1 | -2.3 | -6.5 | 96.0 | -4.1 | i | / | /
Cc1ccc(-c2cc(C(=O)NC3CCCCC3)no2)cc1 | / | -4.4 | 97.0 | -3.0 | i | / | /
CCCCCNC(=O)C(c1ccccc1)n1c(=O)c(-c2cc3ccccc3[nH]2)nc2ccccc21 (centres undefined) | / | 46.3* | / | / | i | 40.1* | 63.9*
